Compounds without any hit were thinned out: in the full panel of roughly 79,000, 15% have a hit. Unmarked numbers belong to inactive results. Active and inactive are the calls of the source. Cut-off read from the data, not from the text of the source: active = growth inhibition above about 70%; inactive = the rest. Where a SMILES comes first, the peptide text is derived from it.
Legend:
[1] = NCI Yeast Anticancer Drug Screen. Data for the rad50 strain (AID 155);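 note: 0% = growth of vehicle-only cultures of the same strain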; details: S. cerevisiae rad50 strain growth inhibition; at 50.0 µM; hits give high values
How it was run: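 Relative growth inhibition (compound vs vehicle) was measured in yeast with a defined repair-gene alteration.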

[2] = NCI Yeast Anticancer Drug Screen. Data for the mec2-1 strain (AID 157); details: S. cerevisiae mec2-1 strain, at 50.0 µM, hits give high values
How it was run: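 Vehicle-treated cultures served as reference for growth inhibition of compound-exposed mec2-1 yeast.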

[3] = NCI Yeast Anticancer Drug Screen. Data for the sgs1 mgt1 strain (AID 161);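 note: 0% = growth of cultures given vehicle only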; details: S. cerevisiae sgs1 mgt1 strain, at 50.0 µM, hits give high values
How it was run: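 Inhibition of yeast growth, normalised to vehicle-treated controls, is reported for a strain bearing genetic alterations in DNA damage repair.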

[4] = NCI Yeast Anticancer Drug Screen. Data for the cln2 rad14 strain (AID 165);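 note: 0% = growth equal to vehicle treated cultures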; details: S. cerevisiae cln2 rad14 strain, at 50.0 µM, hits give high values
How it was run: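 Each compound was tested on cln2 rad14 yeast. Inhibition of growth was calculated against vehicle-exposed controls.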

[5] = NCI Yeast Anticancer Drug Screen. Data for the bub3 strain (AID 167); details: S. cerevisiae bub3 mutant strain, at 50.0 µM, hits give high values
How it was run: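 Screening used yeast with an engineered genetic alteration affecting cell cycle control. Compound-exposed cultures were compared with vehicle cultures, and reduced growth was taken as inhibition.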

[6] = NCI Yeast Anticancer Drug Screen. Data for the mlh1 rad18 strain (AID 175); details: S. cerevisiae mlh1 rad18 strain growth inhibition; at 50.0 µM; hits give high values
How it was run: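 Vehicle-treated cultures served as the reference for growth inhibition in a yeast strain carrying DNA damage repair alterations exposed to each compound.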

SMILES | growth inhibition [1] | growth inhibition [2] | growth inhibition [3] | growth inhibition [4] | growth inhibition [5] | growth inhibition [6]
CC(C)CN(CC#N)CC(C)C | -31.8% | -26.9% | -34.5% | 15.1% | -49.1% | -50%
Nc1ccccc1SC(CC(=O)c1ccccc1)c1cccc([N+](=O)[O-])c1 (stereo unspecified) | -31.1% | -26.1% | 0.55% | -29.6% | -17.9% | -13.5%
Fc1ccccc1N=Cc1ccc(C=Nc2ccccc2F)cc1 | 3.85% | -11.2% | 23.9% | 21.3% | 45.6% | 26.4%
NNC(=Nc1ccccc1)SCc1ccccc1 | 3.05% | 0.5% | 23.4% | 7.75% | 20.2% | -30.9%
CC(=O)Nc1nc(C)c(CC/C=C/c2ccc([N+](=O)[O-])cc2)c(Cl)n1 | 8.9% | 32.9% | 38% | -6.35% | 27.2% | 53%
CC(=O)CC(=O)c1ccc(Cl)cc1 | -28.4% | -11.4% | -10.8% | -13.6% | -4.1% | -0.25%
CC1(C)[C@H]2CC[C@@]1(C)C(=O)[C@H]2[N+](=O)[O-] | 4.25% | -20.2% | -1.8% | 7.85% | -9.15% | 8.75%
Cc1ccc(S(=O)(=O)OCCN(CCO)c2cn(C(c3ccccc3)(c3ccccc3)c3ccccc3)c(=O)n(C(c3ccccc3)(c3ccccc3)c3ccccc3)c2=O)cc1 | -2.1% | 17.8% | 3.7% | -6.8% | -4.3% | 24.3%
Cc1cc(O)c(C(C)C)cc1N=O | 22.2% | -7.25% | 18.5% | 16.6% | -15.6% | 6.35%
CCOc1nc(OCC)c2cnn(C)c2n1 | 6.3% | 1.75% | -3.55% | -28.8% | 7.55% | -3.55%
CS(=O)(=O)OCCN(CCOS(C)(=O)=O)c1ccc(N=Nc2ccccc2C(=O)O)cc1 | 27.9% | 21.9% | 21.6% | 24.8% | 19.1% | 32.4%
OC(c1cccc(Cl)c1)C(Cl)Cl (stereo unspecified) | -2.55% | -9.45% | -22% | -4.15% | -14.5% | 1.95%
O=c1[nH]c2cccccc-2c1-c1nc2ccccc2[nH]1 | 40.6% | 15.2% | 33.6% | 19.5% | 16.7% | 8.95%
CN(C)c1ncnc2cn[nH]c12 | 3.6% | -5.75% | 0.25% | 5.7% | 17.4% | 0.6%
O=C(/C=N/O)Nc1ccccc1 | 10.8% | 7.25% | -0.15% | 7.9% | 7.25% | -9.35%
COC(=O)C1c2ccccc2CC(=O)N1NC(=O)c1ccccc1 (stereo unspecified) | -7.7% | -2.95% | -17.1% | 4.5% | 3.65% | 16.6%
C/C(=N\Sc1cccc([N+](=O)[O-])c1)c1ccccc1O | 91.2% (active) | 96.5% (active) | 96.2% (active) | 90.8% (active) | 94% (active) | 96% (active)
CC(=O)N[N+](C)(C)C | -20% | -39.2% | 11.5% | 4.05% | 1.2% | 7.9%
O=[N+]([O-])c1ccc(N2CCN=N2)cc1 | -24.2% | -14.6% | -15.2% | 2.35% | -14.2% | -6.75%
Cc1cc(N=C2C=CC(=O)C=C2)ccc1O | 40.5% | 21.6% | 30.4% | 10.2% | 15.9% | 25.6%
CCN(CC)CC(O)c1cccc2cccnc12 (stereo unspecified) | 67.7% | -11.4% | 17.4% | 8.8% | 5.2% | 30.2%
CCOC(=O)C1=NN(c2ccccc2)C(=O)/C1=C\N1C(=O)/C(=C/c2cccc(OC)c2O)SC1=S | 30.5% | 8.55% | 31.6% | 20.4% | -0.35% | 21.6%

SMILES | growth inhibition [1] | growth inhibition [2] | growth inhibition [3] | growth inhibition [4] | growth inhibition [5] | growth inhibition [6]
N/N=C(\c1nc2ccc([N+](=O)[O-])cc2[nH]c1=O)C(O)c1ccc(Cl)c(Cl)c1 (stereo unspecified) | 5.7% | -6.65% | -11.1% | -12.7% | 22.3% | -6.6%
CCOC(=O)c1csc(N)n1 | -24.5% | 7.35% | -15.1% | -39.6% | -9.7% | -18.3%
COc1ccc2c(c1)CCCN2 | -3.4% | -23% | -4.05% | -20.1% | -13.3% | 3.65%
CC(C)CC(NC(=O)CNC(=O)CNC(=O)OCc1ccccc1)C(=O)O (stereo unspecified) | -0.1% | 7.75% | -2.1% | -21.8% | -0.9% | 10.8%
Cc1ccc(S(=O)(=O)OC(CI)C2OC(c3ccccc3)OC3COC(c4ccccc4)OC32)cc1 (stereo unspecified) | 0.25% | 13.2% | 7.7% | 8.6% | 16.1% | 25.6%
C[Si](C)(OCCS(=O)(=O)O)C1(Cc2cccc3ccccc23)S(=O)(=O)OCCOS1(=O)=O | 13.6% | -9.55% | 2.6% | 18.1% | 13.1% | 17.2%
CCCCC(O)(c1ccccc1)c1ccccc1CN(C)C (stereo unspecified) | 1.7% | -3% | -0.65% | 6.15% | -2.05% | -4.8%
Nc1nnc2nc(CC(=O)c3ccc(F)cc3)c(CC(=O)c3ccc(F)cc3)nn12 | -3.6% | 30.3% | 6.6% | -2.7% | 1.2% | 6.7%
COc1ccc(N=C(C)c2c(O)n(-c3ccccc3)[nH]c2=O)cc1 | 98.8% (active) | 97.5% (active) | 99.2% (active) | 99.1% (active) | 98.8% (active) | 98.5% (active)
COC(=O)CCC(=O)O | 8.6% | -0.1% | 11.2% | -8.05% | -2.05% | 43.4%
CCC(C)C(N)C(=O)NC(C(=O)O)C(C)C (stereo not drawn) (H-Ile-Val-OH; configuration not given here) | -32.4% | -13.6% | -0.2% | -41.9% | -0.25% | -0.4%
Cc1cn(CCCSCC2OC3OC4C(CO)OC(OC5C(CO)OC(OC6C(CO)OC(OC7C(CO)OC(OC8C(CO)OC(OC9C(CO)OC(OC2C(O)C3O)C(O)C9O)C(O)C8O)C(O)C7O)C(O)C6O)C(O)C5O)C(O)C4O)c(=O)[nH]c1=O (stereo unspecified) | -21.6% | -9.35% | -18.4% | 0% | -1.85% | -14.2%
Cc1ccc(C(=O)c2cc3c([nH]c4ccccc43)c(C)c2C(=O)O)cc1 | 15.8% | -9.55% | -5.1% | 28.6% | 21.5% | 21.1%
N/C([S-])=N/N=c1\c(O)c(O)\c1=N/N=C(/N)[S-].[Cu+2] | -8.6% | -6.6% | -7% | -2.7% | -10.3% | -12.7%
CCOc1c(F)ccc(F)c1-c1c(F)ccc(F)c1OCC | -7.5% | -0.3% | 5.65% | 2.4% | – | -5.2%
CCCCNCC1COc2cccc(OCC)c2O1 (stereo unspecified) | 17.1% | -0.1% | -2% | 9.7% | – | 4%
Cc1cc(Br)ccc1N=c1scc(-c2ccc(Cl)cc2)n1C | -22.2% | -27.6% | 4.45% | 0.1% | – | 15.1%
COc1ccc(C(=O)/C=C/c2c[nH]c3ccccc23)c(O)c1 | 15.8% | 9.85% | 26.3% | -43.2% | – | 22.4%
CCOC(=O)/C(C#N)=C/c1cc(Br)c(O)c(OC)c1 | -12.3% | -22% | 25.4% | -0.8% | – | 10.8%
O=[S@@]1Nc2cc(Cl)c(Cl)cc2S1 | 9.6% | -2% | -6.6% | 3.45% | – | 14.1%
Oc1ccc2ccc3[nH]cnc3c2c1 | -22.5% | -25.4% | -9% | 2.1% | – | 0.15%

— PubChem BioAssay (NCI)
